Out of some 190,000 compounds screened, about 2,000 (1.1%) were called active. The sample holds actives, similar compounds and a random draw of the others, so the mix is not that of the screen.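 Rule for the calls: active = activation above a set limit, based on mean plus 3 SD of controls (cut at about 140% in these data); inconclusive = one replicate above the limit, the other below; inactive = the rest.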

This test is described as follows: APP 5'UTR reporter signal increase – luciferase, SH-SY5Y cells, primary screen (AID 1276). The note with it: SH-SY5Y APP 5'UTR luciferase reporter, luminescence; at 2 µM; stronger effect = higher value; zero percent = DMSO vehicle wells. For orientation: A reporter such as luciferase makes a cellular process visible.
On to `CC(NC(=S)Nc1ccc(OC(F)F)cc1)c1ccc(F)cc1` (centres undefined), for which the activation was -4.54% (inactive).

Consider `O=c1[nH]c2ccccc2s1`, for which the activation was -19.6% (inactive).

With `Cc1ccccc1Nc1nc(N)nc(CSc2nnc3ccccn23)n1`, the activation is 59.9% (inactive).

For `CCOCCCNC(=O)C(=O)NCCCOCC`, the activation is -1.33% (inactive).

As to `O=c1c2c(nc3cc(-c4cccc(Cl)c4)[nH]n13)CCCC2`, the activation was 158% (active).

For `CC(CC(=O)O)CC(=O)NNC(=O)c1cccc(Br)c1` (centres undefined), the activation was 7.74% (inactive).

Take `COc1ccc(-c2cn3cccnc3n2)cc1`: the activation was 35.2% (inactive).

Regarding `CCOC(=O)CSc1nnc(-c2ccc([N+](=O)[O-])cc2)o1`, the activation was 5.38% (inactive).

In the case of `COc1cc(NC(=O)CN(C)S(=O)(=O)c2ccc3nc(C)sc3c2)cc(OC)c1`, the activation was 17.7% (inactive).

On to `O=C(c1cnn(-c2ccc(Cl)cc2)c1)c1ccccc1O`, for which the activation is 177% (active).

`NC1=NC(=O)C(Cc2cccc(Cl)c2)S1` (centres undefined): the activation was 11.8% (inactive).

As to `COc1ccccc1-c1cc(C(=O)N2CCCCC2)no1`, the activation is 113% (inactive).

Take `CCCCCC(=O)Nc1ccc2oc(-c3ccncc3)nc2c1`: the activation is 7.49% (inactive).

`COc1cc(/C=N/NC(=O)c2cc(C)n(-c3ccc(F)cc3)c2C)cc(OC)c1O`: the activation was 0.41% (inactive).

Regarding `CCc1nnc(NC(=O)CCC(=O)O)s1`, the activation was 11.8% (inactive).

With `COc1ccc(C(=S)Nc2ccccc2)cc1`, the activation was 68.3% (inactive).

Turning to `O=C(Nc1ccc(N2CCN(C(=O)C3CC3)CC2)cc1)c1cccs1`, the activation was -0.31% (inactive).

`c1ccc(-c2noc(-c3cccs3)n2)nc1`: the activation is 209% (active).

`COCCNC(=S)Nc1cc(S(=O)(=O)N2CCOCC2)ccc1N1CCCCC1`: the activation was 21.7% (inactive).

As to `O=C(Nc1ccc2nc3n(c(=O)c2c1)CCCCC3)c1ccccc1Cl`, the activation was 22% (inactive).

`Cc1ccc(-n2cc3ccc([N+](=O)[O-])cc3n2)cc1`: the activation was 179% (active).

`Cc1nn2cc(-c3ccc(Cl)cc3)cnc2c1Br`: the activation was 208% (active).

In the case of `COc1ccccc1N1CCN(c2ccc([N+](=O)[O-])nc2)CC1`, the activation was 0.38% (inactive).

Regarding `COC(c1ccccc1)c1nnc(CCC(=O)N2CCN(CCOc3ccccc3)CC2)o1` (centres undefined), the activation is -7.19% (inactive).

With `c1ccc(Nc2nc(N3CCOCC3)c3ccccc3n2)cc1`, the activation is 7.27% (inactive).

Consider `COc1ccc(-n2c(C)cc(C(=O)CSc3nnc(-c4cccs4)o3)c2C)cc1`, for which the activation was -0.59% (inactive).

In the case of `c1ccc2[nH]c(-c3nc4ccccc4[nH]3)nc2c1`, the activation was 181% (active).

`CSCCC(Nc1nc2ccccc2s1)C(=O)O` (centres undefined): the activation was -7.07% (inactive).

`O=C(Nc1ccccc1)Nc1nc2ccccc2s1`: the activation was 212% (active).

In the case of `CCc1cccc(CC)c1NC(=O)COc1ccccc1C(=O)c1cc(C#N)c(=O)n(C2CCCCC2)c1`, the activation was 12.3% (inactive).

As to `NNC(=O)c1cnn(-c2ccccc2)c1C(F)(F)F`, the activation was 15.9% (inactive).

Take `CC(C)CC(=O)NC(=S)NCc1ccccc1`: the activation is 9.6% (inactive).

For the compound `COCCNc1nc(N)c([N+](=O)[O-])c(NCCO)n1`, the activation is -12.7% (inactive).

For the compound `COc1cc(SC)ccc1C(=O)Nc1cc(C)ccn1`, the activation is 220% (active).

Regarding `COc1cc([N+](=O)[O-])ccc1NC(=S)N1CCN(c2ccccn2)CC1`, the activation was -4.93% (inactive).

Take `Cc1nc2ccccc2cc1C(=O)N/N=C/c1ccc([N+](=O)[O-])cc1`: the activation is -13.5% (inactive).

On to `Cc1cccc(NC(=O)/C=C/c2ccc3c(c2)OCO3)n1`, for which the activation was 118% (inactive).

Turning to `CCCCOc1ccc(-c2nnc(-c3ccco3)o2)cc1`, the activation was 136% (active).

In the case of `COc1cc(C(=O)Nc2cc(C(F)(F)F)ccc2-n2cncn2)cc(OC)c1OC`, the activation was 0.9% (inactive).

For the compound `COC(=O)c1sc(NC(=O)c2csc3c2CCCC3)nc1C`, the activation is 95.3% (inactive).

As to `NC(=O)Cc1ccc2sc(-c3ccccc3)nc2c1`, the activation is 140% (active).

`CC1CN/C(=C\C(=O)c2ccc(Br)cc2)C(=O)N1` (centres undefined): the activation was 138% (active).

With `CCOc1ccc2nc(NCCNS(=O)(=O)c3ccccc3)c(C#N)cc2c1`, the activation is 6.65% (inactive).

In the case of `CC(=O)NC(CC(=O)O)c1ccc(F)cc1` (centres undefined), the activation is 5.81% (inactive).

On to `Cc1cccc(-n2c(=O)c3c(C)c(C)sc3n(CC(N)=O)c2=O)c1`, for which the activation is -15.7% (inactive).

In the case of `COc1ccc2nc(Nc3nc4ccc(NC(C)=O)cc4s3)sc2c1`, the activation is 20.2% (inactive).

With `Cc1coc(C)c1C(=O)CC1(O)C(=O)N(C)c2ccc(Cl)cc21` (centres undefined), the activation is 12.3% (inactive).

Take `Cc1ccc2nc(-c3ccc(NC(=O)CN(C)S(=O)(=O)c4ccccc4)cc3)sc2c1`: the activation was 190% (active).

As for `O=C(COC(=O)CNS(=O)(=O)c1ccccc1)NC12CC3CC(CC(C3)C1)C2`, the activation was 0.34% (inactive).

Regarding `O=C(N/N=C/c1ccc(Cl)cc1)c1nc2ccc([N+](=O)[O-])cc2c(=O)[nH]1`, the activation was 5.49% (inactive).

Consider `CN(C)CCN=c1cc(-c2ccccc2)oc2ccc(Cl)cc12`, for which the activation is 158% (active).

On to `O=C(O)CCS(=O)(=O)c1ccc(-c2ccccc2)cc1`, for which the activation was -3.35% (inactive).

As to `Cc1cccc(OCCC(=O)Nc2cc(S(=O)(=O)N3CCCCC3)ccc2N2CCOCC2)c1`, the activation is 11.1% (inactive).

On to `CC1=NNC(=O)C1CCC(=O)N/N=C\c1cccc(Cl)c1` (centres undefined), for which the activation is 0.72% (inactive).

Turning to `CC1CN(C(=S)SCC(=O)c2ccccc2)CC(C)O1` (centres undefined), the activation was -2.53% (inactive).

Consider `COc1cccc(CN(C)CC(=O)NCc2ccccc2Cl)c1OC`, for which the activation is 7.69% (inactive).

For `NC(=O)N1CCc2ccccc21`, the activation was -5.27% (inactive).

As to `Cc1ccc(NC(=O)COC(=O)CCc2nc3ccccc3n2-c2ccccc2)c(C)c1`, the activation is 11.8% (inactive).

With `Cc1ccc(NC(=O)CCC(=O)N/N=C/c2ccco2)c(C)c1`, the activation is 8.01% (inactive).

In the case of `CCCOc1ccc(C(=O)NCCc2ccccc2)cc1`, the activation is 156% (active).

Consider `Cc1cccc(-n2c(C)cc(/C=N/NC(N)=S)c2C)c1`, for which the activation was -0.81% (inactive).

For the compound `O=C(Nc1nc2ccccc2s1)c1ccc2c(c1)OCO2`, the activation is 183% (active).

Consider `Cc1cc(O)c(NC(=O)c2ccc(C)c([N+](=O)[O-])c2)cc1C`, for which the activation was 142% (active).

Regarding `Cc1ccc(NC(=O)CSc2nc(CSc3ccc(C)cc3)cc(=O)[nH]2)cc1`, the activation was 7.62% (inactive).

Consider `CCOC(=O)CSC1=N/C(=C/c2ccc(-n3cncn3)cc2)C(=O)N1C(C)=O`, for which the activation is -12% (inactive).

With `CCC(=O)Oc1cccc(C(=O)Nc2ccc(-c3nnc(-c4ccco4)o3)cc2)c1`, the activation is 92.5% (inactive).

Turning to `O=C(Nc1cccn(Cc2ccccc2Cl)c1=O)NC1CCCCC1`, the activation was 19.9% (inactive).

For the compound `Cc1cccc(C(=O)N2CCCN(C(=O)c3cccc(C)c3)CC2)c1`, the activation is 2.21% (inactive).

Consider `Cc1ccnc(Nc2nc3ccccc3s2)n1`, for which the activation was 127% (inactive).

As to `Cc1cc(C)c2nc(SCC(=O)N(C)C3CCS(=O)(=O)C3)cc(C)c2c1` (centres undefined), the activation was 11.6% (inactive).

For `COc1cccc(/C=C/C(=O)Nc2ccc3c(c2)OCCO3)c1`, the activation was 168% (active).

In the case of `CC(C)CNC(=S)NC(=O)c1ccc(Cl)cc1`, the activation was 37.3% (inactive).

As to `O=C(CN1CCN(c2ncccn2)CC1)Nc1ccccc1C(F)(F)F`, the activation was -6.86% (inactive).

For `O=C(Nc1ccc2c(c1)CCC2)c1ccc(Br)s1`, the activation was 208% (active).

For `COc1cc(SC)ccc1C(=O)Nc1nc(C)cs1`, the activation was 57.9% (inactive).

In the case of `CCOC(=O)c1sc(NC(=O)c2ccncc2)nc1C`, the activation is 7.58% (inactive).

In the case of `O=C(NCCC1=CCCCC1)c1ccc(Cl)c([N+](=O)[O-])c1`, the activation was 8.77% (inactive).

`O=C(NCCOc1ccccc1Cl)C(=O)Nc1ccccc1`: the activation is 0.2% (inactive).

Take `Cc1ccc(Nc2nc(-c3ccc(O)cc3O)cs2)nc1`: the activation was 151% (active).

`CC(OC(=O)c1ccccc1OCc1ccc(Cl)cc1)C(N)=O` (centres undefined): the activation was 40.4% (inactive).

Turning to `CCN(CC)c1ccc2c(Nc3ccccc3)c(C=O)c(=O)oc2c1`, the activation was -11.3% (inactive).

Consider `CCN(CC)CCn1c(/N=C/c2cc(Br)ccc2O)nc2ccccc21`, for which the activation is -4.24% (inactive).

For `Cc1ccnc(NC(=O)c2ccc(NC(=O)c3ccco3)cc2)c1`, the activation was 79.3% (inactive).

Turning to `O=S(=O)(NCC1CCCO1)c1cnc(Cl)c(Cl)c1` (centres undefined), the activation is 1.68% (inactive).

As to `O=C(c1cc(-c2cccs2)on1)N1CCCCC1`, the activation was 138% (active).

In the case of `O=C(Nc1nc2ccc([N+](=O)[O-])cc2s1)c1ccc(S(=O)(=O)N2CCCc3ccccc32)cc1`, the activation is 2.11% (inactive).

For `Nc1nc(NCCCN2CCOCC2)nc(Nc2ccccc2)c1[N+](=O)[O-]`, the activation is -12.2% (inactive).

For `CCc1ccc(-c2nnn(Cc3nc4ccccc4s3)n2)cc1`, the activation is 0.38% (inactive).

Regarding `COc1ccc(C(=O)CSc2nnc(-c3ccco3)o2)cc1`, the activation was 22.7% (inactive).

Consider `O=C(COC(=O)c1ccccc1F)Nc1cc(S(=O)(=O)N2CCOCC2)ccc1N1CCCC1`, for which the activation is 6.91% (inactive).

Turning to `CN(c1ccc(C(=O)NCCC2=CCCCC2)cc1)S(C)(=O)=O`, the activation was 76% (inactive).

Consider `Cc1ccc(N=Cc2c(O)n(-c3nccs3)c(=O)c3ccccc23)c(C)c1`, for which the activation was 11.8% (inactive).

For `CCN(CC)CCNC(=O)c1ccc(NS(=O)(=O)c2ccc3c(c2)OCCO3)cc1`, the activation was 12.6% (inactive).

As for `Nc1ccc(-c2nnc(-c3ccc(-c4ccccc4)cc3)o2)cc1`, the activation is 79.7% (inactive).

In the case of `Cc1ccc(-n2c(C)cc(C(=O)CN3C(=O)C(=O)N(C4CCCC4)C3=O)c2C)cc1`, the activation is -9.76% (inactive).

Regarding `CC(C)c1nc2sc3c(c2c(=O)n1N)CC(C)(C)OC3`, the activation is 17.6% (inactive).

With `CC(C)c1ccc(NC(=O)NC2CCCCC2)cc1`, the activation is 139% (active).

As to `N#Cc1c(-c2ccc(Cl)cc2)c2c([nH]c1=S)CCCC2`, the activation was 15.9% (inactive).

Turning to `CCOC(=O)CN/C=C(\C#N)c1ccc(F)cc1`, the activation is 29.2% (inactive).
